Screening results as filed in PubChem BioAssay.
hNpr1 antagonist: blocks ANP-stimulated signaling of human Npr1 receptor. P16066. HEK293 hNpr1 GloSensor cGMP, ANP-stimulated luminescence. Potency, µM (top dose mostly 46.3 µM), without a hit: at the top dose activity change, negative = inhibition, usual class: inhibitors. 76,000 compounds, 1.6% hits; calls by dose curve; further: nearly all actives have a fitted effect of over 60% in size
Target sequence (P16066 whole entry, looked up): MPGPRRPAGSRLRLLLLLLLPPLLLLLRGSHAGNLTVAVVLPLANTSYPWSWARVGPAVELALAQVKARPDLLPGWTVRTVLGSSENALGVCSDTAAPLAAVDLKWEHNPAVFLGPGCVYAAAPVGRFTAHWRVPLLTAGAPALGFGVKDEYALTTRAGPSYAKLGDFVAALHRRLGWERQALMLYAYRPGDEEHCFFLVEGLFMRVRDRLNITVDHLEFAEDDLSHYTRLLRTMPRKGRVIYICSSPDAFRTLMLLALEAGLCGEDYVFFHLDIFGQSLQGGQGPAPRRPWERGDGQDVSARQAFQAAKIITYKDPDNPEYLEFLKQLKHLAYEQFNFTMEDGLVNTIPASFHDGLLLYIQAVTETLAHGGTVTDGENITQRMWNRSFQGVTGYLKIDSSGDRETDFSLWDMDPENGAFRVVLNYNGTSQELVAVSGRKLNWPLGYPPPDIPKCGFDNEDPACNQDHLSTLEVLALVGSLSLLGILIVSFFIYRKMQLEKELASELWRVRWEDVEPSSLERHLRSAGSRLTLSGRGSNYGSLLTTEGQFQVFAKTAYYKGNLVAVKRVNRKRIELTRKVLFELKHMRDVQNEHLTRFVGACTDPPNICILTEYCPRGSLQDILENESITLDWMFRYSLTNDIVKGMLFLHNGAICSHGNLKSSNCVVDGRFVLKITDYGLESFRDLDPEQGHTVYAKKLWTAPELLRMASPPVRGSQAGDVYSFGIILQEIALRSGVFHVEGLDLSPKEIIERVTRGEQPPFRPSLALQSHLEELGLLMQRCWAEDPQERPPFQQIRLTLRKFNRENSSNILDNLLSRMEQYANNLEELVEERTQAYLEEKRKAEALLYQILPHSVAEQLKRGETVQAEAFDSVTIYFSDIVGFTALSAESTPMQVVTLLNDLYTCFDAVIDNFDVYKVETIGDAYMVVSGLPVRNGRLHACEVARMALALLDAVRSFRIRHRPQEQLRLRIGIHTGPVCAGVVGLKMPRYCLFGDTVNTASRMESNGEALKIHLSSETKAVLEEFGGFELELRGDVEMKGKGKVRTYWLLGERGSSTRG
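Compound pre-incubated 30 min at room temperature on GloSensor-loaded HEK293 cells stably carrying hNpr1 and the pGS-40F cGMP biosensor. Stimulation uses hNppA at 0.1 nM final; luminescence is taken at baseline and 20 min post-agonist.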
FLuc inh: inhibitors of firefly (Photinus pyralis) luciferase | Potency, µM (top dose mostly 115 µM), most hits filed as inhibitors | P08659 | 76,000 compounds, 2.5% hits | AID 1347043 | purified P. pyralis luciferase, luminescence, biochemical; further: nearly all actives have a fitted effect of over 65% in size
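Cell-free enzyme assay, 10nM P. pyralis luciferase, luciferin and ATP each at 10uM. Inhibition profiled over a 6-point titration, read as luminescence.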
SNCA viab count: reduces viability of HEK-293 SNCA reporter cells; HEK-293-SNCA-luc viability, GF-AFC fluorescence, 24 h; Potency, µM (titrated, usually from 57.1 µM), without a hit: top-dose activity change, negative = cytotoxicity, usual class: cytotoxic; 150,000 compounds, 0.12% hits; AID 1671193;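 further: 0% = DMSO-treated cells and -100% = medium-only wells without cells; nearly all actives have a fitted effect of over 30% in size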
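Cytotoxicity counterscreen: after 24 h compound treatment of genome-edited SNCA-luciferase HEK-293 cells, live-cell protease substrate GF-AFC read by fluorescence after 30 min; activity scaled between DMSO (0%) and medium-only (-100%), curves Hill-fitted.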
NIH3T3 tox: kills NIH 3T3 cells. NIH 3T3 viability, CellTiter-Glo ATP luminescence, 48-72 h. Potency, µM (doses to about 96.7 µM), for the others: at the top dose activity change, negative = cytotoxicity, actives largely listed as inhibitors. 94,000 compounds, 4.3% hits; further: nearly all actives have a fitted effect of over 55% in size
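Cells were seeded at 400 per well, treated with pin-transferred compound, and kept 48 or 72 hr at 37 °C before CellTiter-Glo addition and luminescence imaging of cellular ATP.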
SNCA expr inh: SNCA gene expression inhibition. Potency, µM (highest dose often 57.2 µM), for the others: at the highest dose activity change, negative = inhibition, actives largely listed as inhibitors. HEK-293 SNCA-luciferase knock-in, luminescence, 24 h. AID 1671194. 140,000 compounds, 0.17% hits;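 further: plate controls were DMSO cells for no effect and cell-free wells for full effect; nearly all actives have a fitted effect of over 45% in size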
HEK cytotox: kills HEK 293 cells. HEK 293 viability, ATP luminescence (CellTiter-Glo), 48-72 h. Potency, µM (titrated, usually from 115 µM), without a hit: top-dose activity change, negative = cytotoxicity, most hits filed as inhibitors. 94,000 compounds, 6.6% hits. AID 1345083; further: nearly all actives have a fitted effect of over 60% in size
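qHTS cytotoxicity; HEK 293, 250 cells/well; compound pinned; 48 or 72 hr, 37 degree Celsius, 5% CO2, 95% humidity; CellTiter-Glo, 10 min RT; luminescence (ATP).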
The depositor's hits bear a star; i = inactive; ? = inconclusive; nt = no result shown; [ ] = another dose, or the depositor's remark. Most compounds without a hit are left out; they make up all but 7.4% or so of the library. Unless noted, the call rests on the fitted dose curve; in most records, active means well fitted curve in the direction sought with a large enough effect; inconclusive means small, poorly fitted or top-dose-only effect, or another doubt; inactive means no such curve, though single readings can be large; an effect the other way counts as inactive or inconclusive. Unless noted, on the % scale 0 is the no-effect control and ±100 the full control effect; potency means the concentration at half of the fitted maximal effect.

SMILES	hNpr1 antagonist	FLuc inh	SNCA viab count	NIH3T3 tox	SNCA expr inh	HEK cytotox
CS(=O)(=O)N(Cc1cccnc1)C1CN(C(=O)CCC2CCCC2)C1	-7%	i	7%	0%	-3%	-1%
CSc1ccc(C(=O)N2C[C@@H](CN3CCN(C)CC3)[C@@H](CO)C2)cc1	-1%	i	6%	-6%	-20%	-13%
CC1(C)[C@H](Cc2cc(CCO)on2)C[C@@H]1NC1CCOCC1	7%[70.6 µM]	i	8%[87.6 µM]	-5%[174 µM]	0%[87.6 µM]	-23%[172 µM]
COC(=O)CNC(=O)C1CCCN(c2nccc(Nc3ccc(C)cc3)n2)C1 (stereo not given)	nt	nt	0%[12.5 µM]	?	10%	?
COc1ccc(CCC(=O)N2CCCC(c3nc(-c4ccccc4)no3)CCNC(=O)CC2)cc1 (stereo not given)	5%	i	6%	?	-5%	89µM*
Cc1cc(Cl)ccc1-n1nc(C)c([C@@H]2C=C[C@@H](NC(=O)CCC(=O)O)C2)c1C	1%[70.6 µM]	40µM*	-1%[87.6 µM]	1%[138 µM]	-12%[87.6 µM]	-4%[172 µM]
O=C1NCCCCCN(Cc2cccc(F)c2)[C@H]2CCC[C@@H]12	-3%	i	8%	?	9%	?
O=C(C1CCCC1)N1CCN(Cc2ccccc2-c2cccnc2)CC1	nt	nt	-17%[12.5 µM]	?	-12%	50µM*
COc1ccc(NC(=O)Cn2c(=O)n(-c3ccc(F)cc3)c(=O)c3c2cc(C)n3C)cc1	0%	i	?	?	-6%	?
CN(C)c1ccc(C(=O)NC2CCCN(c3cc(-c4ccc(F)cc4)[nH]n3)C2)cc1 (stereo not given)	-10%	?	-26%	?	10%	35µM*
Cc1cccc(N2CCN(C(=O)c3ccc4c(c3)N(C)C3CCCCCN3C4=O)CC2)c1 (stereo not given)	-7%	i	-22%[12.5 µM]	?	?	40µM*
COc1ccc(CNC(=O)C2CCN(c3cc(C(F)(F)F)nc(C)n3)CC2)c(OC)c1	-9%	i	0%	?	34%	-3%
COc1ccc(-c2noc(-c3nc(-c4cccnc4)no3)n2)cc1	-1%	i	-4%	4%	11%	13%
COc1ccc(OC)c(NC(=O)Nc2cccc(-c3ccc(N4CCCCC4)nn3)c2)c1	13µM*	0.25µM*	-8%	-22%	?	?
Cc1cccc(-c2nc3ccc(C(=O)NCc4ccccc4F)cc3o2)n1	nt	nt	4%[87.6 µM]	?	48%[87.6 µM]	100µM*
NC(=O)Cc1c[nH]c2ncc(-c3cccc(OC(F)(F)F)c3)cc12	-11%[70.6 µM]	i	-16%[87.6 µM]	?	-25%[87.6 µM]	?
Cc1cc2c(-c3cccc(OC(C)C)c3)nc(-c3c(C)noc3C)cc2[nH]1	-1%[70.6 µM]	i	?	50µM*	-2%[87.6 µM]	28µM*
CC#CCn1cc2c3c(cccc31)[C@H](CC(C)C)N[C@H](C(=O)N1CCN(C)CC1)C2	2%[70.6 µM]	i	-1%[87.6 µM]	89µM*	-11%[87.6 µM]	?
CN1CC2(CCN(CC3CC3)CC2)CC1C(=O)N1CCOCC1 (stereo not given)	?	i	-6%	-18%	-1%	1%
Cc1cc(F)ccc1C(=O)N1C[C@@H](CN2CCCCC2)[C@@H](CO)C1	6%	i	7%	0%	9%	-2%
CCCNC(=O)N1CC(Oc2cccc(-c3nc(-c4ccccc4)no3)c2)C1	-2%	i	-6%	-23%	8%	28µM*
CN1C[C@@H](NS(=O)(=O)c2ccc(C#N)cc2)C[C@H]1c1nc(-c2ccncc2)no1	-1%[70.6 µM]	i	3%[87.6 µM]	-30%[174 µM]	9%[87.6 µM]	-27%[172 µM]
N#Cc1ccc(CN2C[C@@H]3C[C@H]2C(=O)N(Cc2ccccc2)c2ccccc2O3)cc1	?	i	-19%[87.6 µM]	?	-29%[87.6 µM]	50µM*
COCCn1cc2c3c(cccc31)CN(C(=O)c1cccc(C(F)(F)F)c1)CC2	-21%	i	?	32µM*	?	?
C#CCNC(=O)c1cc(-c2cccc(C(F)(F)F)c2)nc2c1cnn2C	nt	nt	nt	10µM*	nt	?
SMILES	hNpr1 antagonist	FLuc inh	SNCA viab count	NIH3T3 tox	SNCA expr inh	HEK cytotox
O=C(c1cc(F)ccc1F)N1CC(Oc2cccc(-c3nc(-c4ccccc4)no3)c2)C1	-1%	?	5%	?	31%	?
COc1ccc(C2=NN(S(C)(=O)=O)C(c3cn(-c4ccccc4)nc3-c3cccs3)C2)cc1 (stereo not given)	nt	nt	7%	nt	-11%	nt
Cc1ccc(-n2c(C3CCN(C(=O)c4nn(C)c5ccccc45)CC3)n[nH]c2=O)cc1	0%	i	-2%	8.9µM*	-1%	-2%
COC(=O)C1=CO[C@@H](O[C@@H]2O[C@H](CO)[C@@H](O)[C@H](O)[C@H]2O)C2C1C(=O)C[C@H]2C (stereo not given in full)	nt	nt	3%	nt	nt	nt
O=C(NCc1ccc(F)cc1)C1CCN(c2cc(C(F)(F)F)ncn2)CC1	?	i	2%	?	-2%	?
CNC(=O)[C@@H]1C[C@@H](O)CN1C1CCN(C(=O)c2ccc(Cn3nc(C)cc3C)o2)CC1	16%	i	7%	1%	-21%	-14%
Cc1nn(C)c(C)c1S(=O)(=O)N1CCCC(C(=O)N2CCCn3nc(-c4ccc(F)cc4)cc3C2)C1 (stereo not given)	nt	nt	-30%	?	-12%	32µM*
C=CCN1C[C@H]2COc3ccc(C)cc3[C@H]2N(C(=O)COc2ccccc2)CCC1=O	nt	nt	nt	-23%	nt	?
COc1ccc(Nc2ccnc(N3CCC(C(=O)NCc4ccccc4OC)CC3)n2)cc1	nt	nt	-16%[12.5 µM]	32µM*	-20%	28µM*
O=C(NC1CCCN(c2cc(-c3ccc(F)cc3)[nH]n2)C1)c1ccc(C(F)(F)F)cc1 (stereo not given)	-7%	i	2%	-17%	33%	?
O=C(CCc1nc(-c2ccccc2)no1)NC1CCCN(CCCc2ccccc2)C1 (stereo not given)	-9%	i	-15%	?	?	45µM*
CC[C@H]1CN(C(=O)Nc2cccc(C(F)(F)F)c2)CC[C@H]1CC(=O)NCc1ccc(OC)cc1	?	i	-20%	?	-22%	40µM*
Cc1ccc(C2NC(=O)N(CC(=O)Nc3cccc(C#N)c3)C3=C2C(=O)OC3)cc1 (stereo not given)	-14%	i	3%	?	?	?
Cc1nc2n(c1C(=O)NCC1CC1)CCC(Nc1ccc(F)cc1)C2 (stereo not given)	-2%[70.6 µM]	i	-4%[87.6 µM]	-19%[138 µM]	-10%[87.6 µM]	?
CCOc1ccc(NC(=O)CC2CCCN(c3cnn(CCOC)c(=O)c3)C2)cc1 (stereo not given)	-5%	i	-7%	?	?	10%
CC1(C(=O)N2CCCC2)CCCc2cnc(Nc3ccccc3)nc21 (stereo not given)	2%[70.6 µM]	i	-19%[87.6 µM]	-24%[138 µM]	-13%[87.6 µM]	?
